Compound activity deposited in PubChem by National Center for Advancing Translational Sciences (NCATS).
VACV mCherry inh = vaccinia inhibition (mCherry reporter) | Vaccinia virus mCherry reporter infection, fluorescence | Potency, µM (series often up to 36.5 µM), usual class: inhibitors | 310,000 tested, 0.63% active; calls by dose curve; tested in A549 cells; note: nearly all actives have a fitted effect of over 35% in size
Giardia FBPA inh = inhibitors of Giardia lamblia fructose-1,6-bisphosphate aldolase. AID 2451. A8B2U2. Potency, µM (top dose mostly 59.6 µM), usual class: inhibitors. 290,000 tested, 0.71% active. purified Giardia FBPA; note: nearly all actives have a fitted effect of over 55% in size
Target sequence (A8B2U2 whole entry, looked up): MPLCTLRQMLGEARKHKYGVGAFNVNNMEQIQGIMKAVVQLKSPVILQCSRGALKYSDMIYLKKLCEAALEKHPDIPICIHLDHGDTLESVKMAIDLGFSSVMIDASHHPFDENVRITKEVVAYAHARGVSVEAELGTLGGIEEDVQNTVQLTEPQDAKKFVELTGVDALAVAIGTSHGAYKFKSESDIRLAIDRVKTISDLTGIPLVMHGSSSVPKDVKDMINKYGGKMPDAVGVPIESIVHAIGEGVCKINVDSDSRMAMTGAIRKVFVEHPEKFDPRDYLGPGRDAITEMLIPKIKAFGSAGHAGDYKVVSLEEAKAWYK
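40 nM FBPA preincubated 10 min at RT with compound (up to 57.5 uM final), then substrate plus GAPDH/TPI/NAD/arsenate coupling and diaphorase/resazurin added. Fluorescence read after 20 min at RT, 525/598 nm.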
VACV Venus inh = inhibitors of vaccinia virus (Venus reporter) | 330,000 tested, 0.46% active | Potency, µM (highest dose often 36.5 µM), actives largely listed as inhibitors | Vaccinia virus Venus reporter expression, fluorescence; calls by dose curve; tested in A549 cells; note: nearly all actives have a fitted effect of over 30% in size
HCMV inh = human cytomegalovirus inhibition; HFF cells, HCMV-luciferase reporter, 72 h; stronger effect = lower value; activity change, negative = inhibition, % at 57.5 µM; 410,000 tested, 4.5% active; in the data active = activity change below about -60%; inconclusive = no clear call, values can overlap the other calls; inactive = above about -39%
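Steps: HFFs plated, 16 h 37C; compounds added; HCMV-luciferase added to MOI 1 PFU/cell; 72 h 37C; OneGlo reagent, 5 min room temperature; luminescence read, normalized to controls.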
FMDV antiviral = foot and mouth disease virus antiviral activity | FMDV antiviral cell-based qHTS | Potency, µM (doses to about 57.9 µM), actives largely listed as inhibitors | 410,000 tested, 1.2% active; calls by dose curve; tested in HEK293T cells; note: read-out not given here; nearly all actives have a fitted effect of over 45% in size
HCV inh = HCV inhibition; 340,000 tested, 3.4% active; AID 651820; Huh7.5.1 HCVcc-Cre infection, luciferase reporter, 44 h; Potency, µM (highest dose often 41.8 µM), most hits filed as inhibitors
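Compounds are dispensed onto cells plated 4 h earlier at 1,000 per well, with HCVcc-Cre virus (about 0.5 moi) added next. Following 44 h of culture, luminescent signal is measured for 15 sec after 15 min with substrate at room temperature.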
Large screens that a line does not name were inactive. Hits are enriched below; roughly 7.5% of the tested compounds scored in any of these assays. Unless noted, calls come from the whole dose curve; as a rule, active = well fitted curve in the direction sought with a large enough effect; inconclusive = small, poorly fitted or top-dose-only effect, or another doubt; inactive = no such curve, though single readings can be large; an effect the other way counts as inactive or inconclusive.

COc1ccccc1NS(=O)(=O)c1cc(NC(=O)CCC2CCCC2)ccc1N1CCOCC1	Giardia FBPA inh inconclusive, HCMV inh -103.7 (no result: VACV mCherry inh, VACV Venus inh)
Cc1cc(NC(=O)CCCn2ccc([N+](=O)[O-])n2)n(Cc2ccc(F)cc2)n1	HCMV inh -84, HCV inh inconclusive
COc1cc(/C=C(\C#N)c2nc3ccccc3[nH]2)ccc1Oc1ccc([N+](=O)[O-])cn1	VACV mCherry inh inconclusive, HCV inh 0.89µM
Cc1cccc(CN2CC34CCC(CC3S2(=O)=O)O4)c1 (centres undefined)	none (no result: VACV mCherry inh, VACV Venus inh, HCMV inh, FMDV antiviral, HCV inh)
COc1cc(C2C(C#N)=C(N)N(N(C)C)C3=C2C(=O)CC(C)(C)C3)cc(OC)c1OC (centres undefined)	HCMV inh -82
O=C(O)/C=C(\Oc1ccccc1)C1(O)CCCCC1	none (no result: VACV mCherry inh, VACV Venus inh)
COc1ccc(C(=O)Nc2cc3c4c(c2)CC(=O)N4CCC3)c(OC)c1	HCV inh 3.98µM (no result: Giardia FBPA inh, HCMV inh)
COc1ccc(N(C)C(=O)c2cc3c(s2)-c2ccccc2OC3)c(OC)c1	HCV inh inconclusive
Cc1ccc2nc(N(CCCN(C)C)C(=O)c3ccc4ncsc4c3)sc2c1	HCV inh inconclusive
CCOC(=O)c1nn(-c2ccc(Cl)cc2)c(C)cc1=O	HCMV inh -73 (no result: VACV mCherry inh, VACV Venus inh)
CCOC(=O)c1c(NC(C)=O)sc2c1CCC(C=NCCCN(CC)CC)=C2Sc1ccccc1	VACV mCherry inh inconclusive, FMDV antiviral inconclusive, HCV inh 7.94µM (no result: Giardia FBPA inh, HCMV inh)
Cc1ccc(S(=O)(=O)N2C[C@@H](C)[C@]3(C2)[C@H](O)[C@H](OC(=O)Nc2cccs2)C[C@H]2C(=O)N(c4ccccc4)C(=O)[C@H]23)cc1	HCMV inh -103.9, FMDV antiviral inconclusive (no result: Giardia FBPA inh, HCV inh)
CCOC(=O)c1nn(-c2ccc(F)cc2)c(C)c1C(C)=O	HCMV inh -79
CCN(C(=O)Cn1c(=O)oc2ccccc21)c1cccc(C)c1	none
CN(C)C(=O)Oc1c(Cl)cc(Cl)c2ccccc12	HCMV inh -71.3 (no result: VACV mCherry inh)
O=C(Cc1cccs1)NCc1cc(Cl)cc(Cl)c1	none
Cc1cccc(CN2C[C@]34CC[C@@H](C[C@@H]3S2(=O)=O)O4)c1	HCV inh 7.1µM
COc1ccc(C(=O)Nc2cc3c4c(c2)CC(=O)N4CCC3)cc1	HCV inh 2.24µM (no result: Giardia FBPA inh)
O=C(NC1CCCCCC1)c1c2c(nc3ccccc13)CCN(Cc1ccccc1)C2	HCV inh inconclusive
CCC(C)NC(=O)CCC(=O)OC1O[C@H]2OC3(C)CC[C@H]4[C@H](C)CCC(C1C)C24OO3 (some centres undefined)	HCMV inh -76, HCV inh inconclusive (no result: VACV mCherry inh, VACV Venus inh)
CN(Cc1ccccc1)C(=O)C1CCC(CNS(=O)(=O)c2cccc3cccnc23)CC1 (centres undefined)	HCMV inh -62, HCV inh inconclusive (no result: VACV mCherry inh, VACV Venus inh)
COc1ccccc1C1CN(Cc2c(C)nn(C)c2Cl)Cc2ccccc2O1 (centres undefined)	none (no result: Giardia FBPA inh, HCMV inh, HCV inh)
Cc1ccccc1C1c2[nH]c3ccccc3c2C[C@H]2C(=O)N(C3CCN(Cc4ccccc4)CC3)CC(=O)N12 (some centres undefined)	none (no result: VACV mCherry inh, VACV Venus inh, FMDV antiviral, HCV inh)
Cc1ccc(Cn2c(C(=O)O)c(CNCc3ccc(OC(C)C)cc3)c3ccc(C)cc32)cc1	VACV mCherry inh inconclusive, VACV Venus inh inconclusive, HCMV inh -105, FMDV antiviral inconclusive (no result: Giardia FBPA inh, HCV inh)
Cc1ccc(C(C(=O)NC2CCCCC2)N(CC2CCCO2)C(=O)CCCC(=O)Nc2ccccn2)cc1 (centres undefined)	HCMV inh -71
N#Cc1c(-c2ccccc2)cc(-c2ccccc2)nc1SCCC(=O)O	none
COc1ccc(C(=O)Nc2ccc(C)cn2)c(OC)c1	HCMV inh -76.4, FMDV antiviral 1.78µM, HCV inh 10µM
COc1ccc(-c2csc(NCc3ccco3)n2)cc1C	none (no result: VACV mCherry inh, HCMV inh)
O=C(C1CCC(CNS(=O)(=O)c2cccc3cccnc23)CC1)N1CCc2ccccc21 (centres undefined)	HCMV inh -61, FMDV antiviral inconclusive, HCV inh inconclusive
CCc1c(C)nc2cc(-c3ccc(OC)c(OC)c3)nn2c1N1CCC(C)CC1	none (no result: Giardia FBPA inh)
O=C(CCNC(=O)OCC1c2ccccc2-c2ccccc21)NOCc1ccccc1	HCMV inh -77 (no result: Giardia FBPA inh)
COc1cccc(Cn2c(SCC(=O)N(C)c3ccccc3)nc3ccccc32)c1	VACV mCherry inh inconclusive, HCMV inh -60, FMDV antiviral inconclusive (no result: Giardia FBPA inh, HCV inh)
COc1ccccc1CNC(=O)COC(=O)Cc1cccc(F)c1	none (no result: VACV mCherry inh, Giardia FBPA inh, VACV Venus inh)
